# Test results reported in PubChem BioAssay (NCATS).
# Several values for one entry are separate records, joined by “and”; a condition that tells them apart may be missing. Equal entries are not always repeated. Inconclusive results are not listed. Entries that show only a call come without a potency. Activity calls are given as the source filed them. Calls follow the shape of the dose curve; as a rule, active = well fitted cell-killing curve with a large enough effect; inconclusive = small, poorly fitted or top-dose-only effect; inactive = no such curve, though single readings can be large or run the other way.
# Assay: qHTS of pediatric cancer cell lines to identify multiple opportunities for drug repurposing: Primary screen for MG 63 (6-TG R) cells (AID 1347105); also: nearly all actives have a fitted effect of over 50% in size
# Conditions: MG 63 (6-TG R) viability, CellTiter-Glo, 48 h; series mostly up to 46 µM
# Source text: Drug repurposing or repositioning has been offered as a strategy for drug development in oncology programs. This approach has special potential for childhood cancers and other rare or orphan diseases, where the expected return on new drug development has been a disincentive to pharmaceuticals. […] In this project we exploit the poly-pharmacology of drugs to discover new indications via phenotypic screening of a panel of 19 well-characterized cell lines derived from solid tumors seen in children and adolescents. The goal is to identify approved drugs with previously unrecognized anticancer properties that has the potential to reveal new mechanisms and biological processes involved in carcinogenesis or drug resistance. We employed a titration-based paradigm (quantitative high-throughput screening or qHTS), where all compounds were tested at multiple concentrations for their effect on cell viability. Concentration-response curves (CRCs) were derived directly from the primary screen, and both potency and efficacy values were used to identify compounds with robust bioactivity profiles. We screened the NIH Chemical Genomics Center (NCGC) Pharmaceutical Collection (NPC) and Mechanism Interrogation Plate (MIPE) small molecule collections of approved and investigational compounds against these cell lines; and measured metabolically active cells after 48 hours of compound treatment as a proxy for cell viability. […] Assay Submitter: Nathalia J. Martinez, National Center for Advancing Translational Sciences, National Institutes of Health, Rockville, MD, USA; email: natalia.martinez@nih.gov Shen, M et al. Quantitative high-throughput phenotypic screening of pediatric cancer cell lines identifies multiple opportunities for drug repurposing. Oncotarget 2017 Dec 19;9(4):4758-4772. PMID 29435139.
# The cells were obtained from University of North Carolina (UNC), Pediatric Preclinical Testing Program (PPT), and Coriell Institute (CI). qHTS cell viability assay: Cells were assayed in growth media at a density of 500-1,000 cells/well. Five microliters of cells were dispensed into 1,536-well, white, solid-bottom, TC-treated plates (Greiner Bio One) using a multidrop dispenser and incubated at 37 degrees C, 5% CO2, under a humidified atmosphere for 5 hours. Twenty-three nanoliters of compounds and controls (neutral control DMSO or positive control bortezomib at final concentration of 2.3 µM) were subsequently transferred by Kalypsys pintool. For primary screens, the MIPE collection was tested at 11-point dilutions (final concentrations range from 0.78 nM to 46 µM) and the NPC collection at 8-point dilutions (final concentrations range from 0.59 nM to 46 µM). Compounds tested in follow-up screens were assayed at 11-point dilutions. Cells were incubated for 48 hours, followed by addition of 3 µL of CellTiter-Glo (Promega). After a 15 min incubation at room temperature, samples were analyzed for luminescence intensity using a ViewLux High-throughput CCD imager equipped with clear filters.
# Potency is read from the fitted curve at half-maximal effect.
row,Compound,Potency
1,O=C(O)c1cn(C2CC2)c2cc(N3CCNCC3)c(F)cc2c1=O,inactive
2,S=P(N1CC1)(N1CC1)N1CC1,inactive
3,CCCCS(=N)(=O)CCC(N)C(=O)O (stereo not given),inactive
4,COc1cc2nc(N3CCCN(C)CC3)nc(NC3CCN(Cc4ccccc4)CC3)c2cc1OC,9.35 µM (active)
5,CS(=O)(=O)c1ccc([C@@H](O)[C@@H](CO)NC(=O)C(Cl)Cl)cc1,inactive
6,CNNCc1ccc(C(=O)NC(C)C)cc1,inactive
7,Nc1nc(N)nc(-c2cc(Cl)ccc2Cl)n1,inactive
8,COC(=O)Nc1nc2ccc(S(=O)c3ccccc3)cc2[nH]1 (stereo not given),668 nM (active) and 14.8 µM (active)
9,COC(=O)Nc1nc2ccc(C(=O)c3ccccc3)cc2[nH]1,84.1 nM (active) and 935 nM (active)
10,Cc1nnc(C(=O)NC(C)(C)c2nc(C(=O)NCc3ccc(F)cc3)c(O)c(=O)n2C)o1,inactive
11,Cc1ncc([N+](=O)[O-])n1CCO,inactive
12,O=C(NCC1CN(c2ccc(N3CCOCC3=O)cc2)C(=O)O1)c1ccc(Cl)s1 (stereo not given),inactive
13,C[C@@H](NCCCc1cccc(C(F)(F)F)c1)c1cccc2ccccc12,inactive
14,CCN1CCCC1CNC(=O)c1cc(S(N)(=O)=O)ccc1OC (stereo not given),inactive
15,Nc1nc(=S)c2[nH]cnc2[nH]1,inactive
16,N[C@@H](C(=O)N[C@@H]1C(=O)N2C(C(=O)O)=C(Cl)CS[C@H]12)c1ccccc1,inactive
17,COC(c1ccccc1)(c1ccccc1)[C@H](Oc1nc(C)cc(C)n1)C(=O)O,inactive
18,CCCOc1ccc(C(=O)OCCN(CC)CC)cc1N,inactive
19,CC(C)NCC(O)c1ccc(NS(C)(=O)=O)cc1 (stereo not given),inactive
20,CCCc1cc(C(N)=S)ccn1,inactive

row,Compound,Potency
1,CNC1CCCN(c2c(F)cc3c(=O)c(C(=O)O)cn(C4CC4)c3c2OC)C1 (stereo not given),inactive
2,CC[C@H](NC(C)C)[C@H](O)c1ccc(O)c2[nH]c(=O)ccc12,inactive
3,O=C(N[C@H](CO)[C@H](O)c1ccc([N+](=O)[O-])cc1)C(Cl)Cl,inactive
4,N=C(N)c1ccc(OCCCCCOc2ccc(C(=N)N)cc2)cc1,inactive
5,NNC(=O)c1ccncc1,inactive
6,Cc1cccc(N(C)C(=S)Oc2ccc3ccccc3c2)c1,inactive
7,CCc1cc(C(N)=S)ccn1,inactive
8,O=S(=O)(c1cccc2cnccc12)N1CCCNCC1,inactive
9,NC(=O)c1cccc(N)c1,inactive
10,O=P(O)(O)C(O)(Cc1cccnc1)P(=O)(O)O,inactive
11,CCn1cc(C(=O)O)c(=O)c2cc(F)c(N3CCN(C)CC3)cc21,inactive
12,Cc1cc(NS(=O)(=O)c2ccc(N)cc2)no1,inactive
13,CN(C)c1ccc(C(=C2C=CC(=[N+](C)C)C=C2)c2ccc(N(C)C)cc2)cc1,2.66 µM (active) and 1.48 µM (active)
14,CC1CC2C3CCC4=CC(=O)C=C[C@]4(C)[C@@]3(F)[C@@H](O)C[C@]2(C)[C@@]1(O)C(=O)CO (stereo not given in full),inactive
15,O=c1oc2c(O)c(O)cc3c(=O)oc4c(O)c(O)cc1c4c23,inactive
16,O=C(O)c1ccc(-n2nc(-c3ccccc3O)nc2-c2ccccc2O)cc1,inactive
17,COC(=O)Nc1nc2ccc(Sc3ccccc3)cc2[nH]1,668 nM (active) and 1.18 µM (active)
18,NS(=O)(=O)c1cc2c(cc1Cl)NC(C(Cl)Cl)NS2(=O)=O (stereo not given),inactive
19,COc1cc([C@@H]2c3cc4c(cc3[C@H](O)[C@H]3COC(=O)[C@H]23)OCO4)cc(OC)c1OC,inactive
20,CC(C)(C)C(=O)OCOP(=O)(COCCn1cnc2c(N)ncnc21)OCOC(=O)C(C)(C)C,inactive
